An excerpt weighted towards active compounds, which were near 11% of everything screened.
Pf growth 96h = P. falciparum growth inhibition at 96 hours | P. falciparum luciferase reporter growth, 96 h | Potency, µM (titrated, usually from 28.7 µM), for the others: top-dose activity change, negative = inhibition, actives largely listed as inhibitors | actives 6.9% (n = 320,000); further: on the % scale 0 is the no-effect control and ±100 the full control effect
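Two parasite generations (96 h, 37 C, 5% CO2) of compound exposure in infected erythrocytes (0.05% parasitemia, 2% hematocrit). Luciferase-reporter P. falciparum; decreased luminescence indicates inhibited growth, aimed at apicoplast-acting delayed death.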
NS1 function inh = blocks influenza NS1 protein function; AID 2326; Potency, µM (titrated, usually from 46.1 µM), without a hit: top-dose activity, positive = more growth; actives 0.4% (n = 270,000); calls by dose curve; further: actives are rising curves; nearly all actives have a fitted effect of over 50% in size
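Read-out: OD600 growth recovery of NS1-expressing budding yeast. Cells grown overnight at 30C in -URA glucose medium, washed, resuspended and diluted 1:100 in 2% galactose assay medium, pH 6.0. Same strain lacking NS1 served as positive control.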
Sm TGR inh = S. mansoni TGR enzyme inhibition | Potency, µM (highest dose often 114 µM), for the others: top-dose activity change, negative = inhibition, usual class: inhibitors | Q962Y6 | actives 3% (n = 360,000) | purified TGR, DTNB reduction, TNB absorbance 405 nm | AID 485364; further: on the % scale 0 is the no-effect control and ±100 the full control effect; nearly all actives have a fitted effect of over 60% in size
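Kinetic colorimetric format: TGR-catalysed, NADPH-driven DTNB reduction monitored via TNB absorbance. Enzyme dispensed at 20 nM; compound exposure 15 min at room temperature before reaction start.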
AMA1-RON2 inh = disrupts binding of P. falciparum AMA1 to RON2; AlphaScreen AMA1-biotinylated RON2 peptide binding; Potency, µM (highest dose often 58.2 µM), for inactives: top-dose activity change, negative = inhibition, actives largely listed as inhibitors; actives 0.2% (n = 360,000);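 further: 0% = vehicle wells and -100% = peptide control; nearly all actives have a fitted effect of over 45% in size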
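AMA1 (3D7) with his tag at 25 nM final met compounds first, then biotinylated RON2 peptide at 25 nM; detection used donor plus acceptor beads, 10 µg/mL apiece, read by AlphaScreen after 30 min at room temperature.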
Pf growth 48h = P. falciparum growth inhibition at 48 hours (one generation); actives 5.9% (n = 310,000); Potency, µM (top dose mostly 28.7 µM), for the others: at the highest dose activity change, negative = inhibition, actives largely listed as inhibitors; P. falciparum luciferase growth in erythrocytes, 48 h; AID 504832; further: on the % scale 0 is the no-effect control and ±100 the full control effect
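Parasite viability was followed by luminescence of a genomically integrated firefly luciferase. Cultures held 0.1% parasitemia at 2% hematocrit (final), incubated under 5% CO2 at 37 C.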
Numbers without * were called inactive; ? = inconclusive; . = no result shown; [ ] = another dose, or the depositor's remark. Unless noted, the call rests on the fitted dose curve; in most records, active means well fitted curve in the direction sought with a large enough effect; inconclusive means small, poorly fitted or top-dose-only effect, or another doubt; inactive means no such curve, though single readings can be large; an effect the other way counts as inactive or inconclusive. Potency means the concentration at half of the fitted maximal effect.

SMILES | Pf growth 96h | NS1 function inh | Sm TGR inh | AMA1-RON2 inh | Pf growth 48h
CCN(C(=O)CN1C(=O)NC(c2ccccc2)(c2ccc(C)c(C)c2)C1=O)C1CCCCC1 (stereo not given) | 3.3µM* | . | 6% | -7% | 6.6µM*
CCOC(=O)C1CCCN(C(=O)c2ccc(NC(=O)CC3SC(N4CCCC4)=NC3=O)cc2)C1 (stereo not given) | ? | . | 3% | -1% | 10µM*
O=C(NC1CCCCC1)C(c1ccc2ncccc2c1)N(Cc1ccc2c(c1)OCO2)C(=O)c1ccc2c(c1)OCCO2 (stereo not given) | ? | 19% | -5% | -5% | 7.4µM*
CCN1C(=O)[C@@H]2[C@@H](c3ccc(-c4ccc(F)cc4)cc3)N3CCCC[C@@]3(C(=O)OC)[C@@H]2C1=O | ? | . | ? | -11% | 10µM*
Cc1cccc(NC(=O)c2ccc(-n3cccn3)c([N+](=O)[O-])c2)c1 | ? | 2% | 40µM* | 7% | 3%
CCC(=O)N1CCN(c2ccc(Cl)cc2NC(=O)c2ccc(N3CCCC3)c([N+](=O)[O-])c2)CC1 | 1.9µM* | 8% | -23% | -10% | ?
Cc1ccc(-c2nn3c(C)nnc3c3ccccc23)cc1S(=O)(=O)NC(C)c1ccccc1 (stereo not given) | 7.4µM* | -11% | -25% | -20% | ?
CC(C)(C)NS(=O)(=O)c1ccc(CCC(=O)Nc2cc(Cl)ccc2Oc2ccccc2)cc1 | . | 27% | -8% | 4% | 4.1µM*
C#CCOCCOCCOCCNc1nc(N2CCN(C(=O)[C@H]([C@@H](C)CC)n3cc([C@@H](N)Cc4ccc(O)cc4)nn3)CC2)nc(N2CCN(C(=O)[C@H](CCCCN)n3cc([C@@H](N)CC(C)C)nn3)CC2)n1 | 24% | 2% | 13µM* | . | 38%
Cc1ccc(S(=O)(=O)Cn2nnnc2C(CC(C)C)N2CCN(c3ccc(F)cc3)CC2)cc1 (stereo not given) | ? | -32% | 1% | -12% | ?
COc1ccc(-n2c(C)cc(C(=O)Cn3c(NCCO)nc4ccccc43)c2C)cc1 | 10µM* | -3% | 1% | -22% | 0%
CC(CCc1ccccc1)N(C)CC(O)c1cccc([N+](=O)[O-])c1 (stereo not given) | ? | -3% | -7% | 0% | ?
COc1ccc(C(=O)Nc2cccc(S(=O)(=O)N3CCCC3)c2)cc1S(=O)(=O)N1CCOCC1 | . | . | . | -13% | .
Cc1cc(NC(=O)CCC(=O)N(c2ccccc2)C(C(=O)NC2CCCC2)c2ccccc2)no1 (stereo not given) | 8.3µM* | 0% | -10% | -11% | 15µM*
CCOC(=O)[C@H]1[C@H]2COc3ccc(C)cc3[C@@H]2N2C(=O)CN(Cc3ccccc3)C(=O)[C@@]12C | ? | . | 4% | -5% | ?
Cc1ccc(NC(=O)CCCOc2ccccc2)cc1S(=O)(=O)N1CCOCC1 | ? | . | 5% | -2% | 10µM*
CCOc1ccccc1OCCCC(=O)N1CCN(S(=O)(=O)c2ccc(Cl)cc2)CC1 | ? | . | -14% | 108% | 13µM*
COc1ccc(C(c2nnnn2Cc2ccccc2)N2CCN(c3nc4ccccc4s3)CC2)cc1 (stereo not given) | . | 12% | 0% | -3% | 5.2µM*
CC(C)C(NC(=O)c1cccc(S(=O)(=O)N2CCOCC2)c1)C(=O)NCc1ccc(Cl)cc1 (stereo not given) | -20% | . | 0% | 0% | ?
CC(=O)c1cccc(S(=O)(=O)N2CCCC(c3nc(-c4ccc(C)o4)no3)C2)c1 (stereo not given) | . | -4% | 50µM* | -14% | ?
COc1cc2c(cc1OC)C(c1cc(Br)ccc1O)N(C(C)=O)CC2 (stereo not given) | . | . | . | 11% | .
CC(C)CCC1(CCNC(C)c2cccs2)CCOC(C)(C)C1 (stereo not given) | 13µM* | -8% | 0% | -14% | ?
Cc1ccc(CSCc2ccc(C(=O)NCCc3ccc(Cl)cc3)o2)cc1 | . | . | -8% | . | .
COc1cccc(-c2ccc(SCc3ccccn3)nn2)c1 | 97% | . | 0% | -8% | 111%
COc1ccc(CCNC(=O)CSc2ccsc2[N+](=O)[O-])c(OC)c1 | 1.7µM* | . | 2% | -24% | ?
SMILES | Pf growth 96h | NS1 function inh | Sm TGR inh | AMA1-RON2 inh | Pf growth 48h
CCC(C(=O)Nc1cccc(OC)c1)n1nc(C)c2c(C)n(-c3ccccc3)nc2c1=O (stereo not given) | 38% | -9% | -1% | -10% | ?
O=c1cc(CSc2nnc3ccccn23)c2c(ccc3ccccc32)o1 | 13% | -38% | 45µM* | 4% | 12%
COC(=O)c1ccc(NC(=O)CSc2cn(CC(=O)N3CCCCCC3)c3ccccc23)cc1 | . | . | 8% | . | .
CCCCN(C(=O)C1CCCO1)c1c(N)n(CC(C)C)c(=O)[nH]c1=O (stereo not given) | 1% | . | 6% | 0% | 50%
CCOC(=O)c1c(NC(=O)COC(=O)CCNS(=O)(=O)c2ccccc2)sc(C(=O)N(C)C)c1C | -2% | . | -13% | -1% | ?
COc1cc(/C=C(/C#N)c2ccccc2)ccc1Oc1ccc([N+](=O)[O-])cn1 | 0.93µM* | 22% | -2% | -3% | 4.7µM*
O=C(O)c1ccc(N2C(=O)CCCC2=O)cc1 | 17% | 5% | -2% | -9% | 12%
O=C(CN1C(=O)C2CCCCC2C1=O)Nc1nc(-c2ccccn2)cs1 (stereo not given) | ? | 7% | -16% | 5% | .
CCCCOc1cccc(C(=O)NC(=S)Nc2cccnc2)c1 | 52% | 18% | -17% | 2% | 27%
COc1ccc(C2=Nn3c(nc4sc(C(=O)Nc5cccc(C)c5)c(C)c4c3=O)SC2)cc1 | . | . | 2% | . | .
Cc1ccc(CNC(=O)c2ccc(N3CCC4(CC3)CC(c3ccccc3)=NO4)c(NC(=O)c3ccc(Br)cc3)c2)cc1 | ? | 24% | -1% | -3% | ?
O=C(c1cccs1)N1CCCC(N2CCN(c3cccc(C(F)(F)F)c3)CC2)C1 (stereo not given) | -13% | -30% | -10% | -15% | ?
Cc1ccc(S(=O)(=O)Nc2cc3c(C(=O)Nc4ccccc4)c(C)oc3c3ccccc23)cc1 | 1.7µM* | 8% | -6% | 10% | ?
Cc1ccccc1N1CCN(C(=O)c2ccc(Oc3ccc(C(F)(F)F)cn3)cc2)CC1 | 13µM* | 5% | -9% | 17% | 9.3µM*
Cn1nc(C(=O)Nc2cc(Cl)ccc2N2CCCC2)c2ccccc2c1=O | 13µM* | . | 9% | -10% | 12µM*
CCOC(=O)C1CCN(C(=O)CCS(=O)(=O)c2ccc3c(c2)n(C)c(=O)c(=O)n3C)CC1 | 24% | 5% | 4% | 3% | 24%
C=Cn1cc[n+](CC(=O)c2ccc(Br)cc2)c1 | 6.6µM* | 7% | -13% | -3% | ?
O=C(N1CCOCCOc2ccccc2OCCOCC1)C(F)(F)F | 72% | 5% | 3% | -4% | ?
COc1cccc(S(=O)(=O)NCc2ccc(C(=O)Nc3cccc(Cl)c3)cc2)c1 | 9.3µM* | 5% | -2% | -2% | .
COc1ccc(NC(=O)C(C)N2Cc3ccccc3C2=O)cc1OC (stereo not given) | . | . | 5% | . | .
CN1CCC(N(C)S(=O)(=O)c2ccc(NC(=O)Cc3ccc(F)cc3)cc2)CC1 | ? | . | -3% | -13% | -4%
CC(C)C(=O)NC(Nc1cccc([N+](=O)[O-])c1)C(Cl)(Cl)Cl (stereo not given) | 23% | 2% | . | 2% | 1.9µM*
Cc1cc(C)c(NC(=O)c2ccc(CN3CCc4ccccc4C3)cc2)c(C)c1 | 7.4µM* | 2% | -14% | -3% | .
CC(C)(C)NC(=O)NC(=O)CSc1nncs1 | -2% | -1% | 6% | -3% | 49%
